Assay results as given in PubChem BioAssay (NCI).
This is part of a sample that, as a whole, favours compounds with a hit. Of some 83,000 tested, about 20% had one in any assay.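 Note: values are percent growth. 100 is the growth of untreated cells, values between 100 and 0 indicate rising inhibition; between -100 and 0 indicates cell death.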 Activity calls are given as the source filed them.

Each molecule was assayed on TK-10 renal (assay: NCI-60 one-dose screen, 48 h (100 = growth as untreated, 0 = no growth, -100 = all killed)). Details: 10 µM.
Experimental: Growth inhibition of the TK-10 human tumor cell line is measured as a screen for anti-cancer activity. Cells are grown in 96 well plates and exposed to the test compound for 48 hours. Compounds are tested at a single concentration, which is 10^-5 M for most compounds. The reported endpoint is percent growth (GI% or GIPRCNT), where numbers from 0 - 100% represent growth inhibition, and numbers from -100% - 0 represent cell death. For example, a value of 40 represents 60% growth inhibition. A value of 0 means no net growth occurred over the course of the experiment. A value of -40 indicates 40% of cells at the beginning of the experiment died by the end of the experiment. A value of -100 means all cells are dead at the end of the experiment.
NCI-60 Human Tumor Cell Lines Screen was performed using the standard one-dose NCI protocol, which is described in more detail at https://dtp.cancer.gov/discovery_development/nci-60/default.htm.
Compounds with GIPRCNT values below 10 were considered active. Activity score was based on GIPRCNT using the following formula: […]
Score is 0 for GIPRCNT values of 100 or above, 50 for GIPRCNT values of 0, and 100 for GIPRCNT values of -100.

Q: With `Clc1nc(Cl)c2c(ncn2C/C=C\Cn2cnc3c(Cl)nc(Cl)nc32)n1` as the molecule, how does the growth read?
A: -97.2% (active)

Q: How did the growth turn out when `O=C(NC(Cc1ccc(O)cc1)C(=O)N=Nc1c(O)[nH]c2ccccc12)c1ccccc1` (stereo not given) was run?
A: 97.7% (inactive)

Q: Which growth does the source give for `COc1cc(Cl)cc(-c2nn(-c3cccc(NC(=O)Nc4ccc(Cl)c(Cl)c4)c3)cc2-c2ccncc2)c1` here?
A: 19.8% (inactive)

Q: Which growth does the source give for `FC(F)(F)c1ccc(-c2cnc(-n3cc(COCCN4CCCCC4)nn3)nc2NC2CCCCCC2)cc1` here?
A: -14% (active)

Q: For `N=c1c2c(-c3ccccc3)c(-c3ccccc3)n(Cc3ccccc3)c2ncn1CCCO`, which growth is on record?
A: 35.4% (inactive)

Q: Which growth does the source give for `COc1cc(-c2nc(-c3nnc(-c4ccc(F)c(Cl)c4)o3)c3ccccn23)cc(OC)c1OC` here?
A: 56.7% (inactive)

Q: For `Cn1c(N)c(N=Nc2ccc(S(=O)(=O)Nc3nccs3)cc2)c(=O)n(C)c1=O`, which growth is on record?
A: 98.7% (inactive)

Q: How did the growth turn out when `CCOC(=O)C1(CC(C)C)CCOC1=O` (stereo not given) was run?
A: 106% (inactive)

Q: With `Cc1cc(=O)n2nnc3c4ccccc4ccc3n12` as the molecule, how does the growth read?
A: 74.1% (inactive)

Q: For `CN1CCC(CNc2cc(C3(C(=O)Nc4cc(C(=O)Nc5ccc(Cl)c(C(F)(F)F)c5)ccc4F)CC3)ncn2)CC1`, which growth is on record?
A: 84.5% (inactive)

Q: With `CC(=O)n1c(-c2ccc(Cl)c(Cl)c2)cn(-c2ccc(Cl)cc2)c1=O` as the molecule, how does the growth read?
A: 54.4% (inactive)

Q: Which growth does the source give for `CN1CCC2(CC1)NC(=O)c1c(c3ccc(Cl)c(Cl)c3n1C)C2C#N` (stereo not given) here?
A: 98.7% (inactive)

Q: For `CS(=O)(=O)Nc1ccc(Nc2c3ccccc3nc3cc([N+](=O)[O-])ccc23)cc1`, which growth is on record?
A: 16% (inactive)

Q: `CC(=O)OCc1cc(-c2nc3ccccc3[nH]c2=O)nn1-c1ccc(Cl)cc1` was tested. Which growth did it give?
A: 119% (inactive)

Q: `COc1ccc(OC)c2c1C(=O)CC2C` (stereo not given) was tested. Which growth did it give?
A: 118% (inactive)

Q: With `CCC(=O)N1C/C(=C/c2ccc(OC)cc2)C(=O)/C(=C/c2ccc(OC)cc2)C1` as the molecule, how does the growth read?
A: 70.3% (inactive)

Q: How did the growth turn out when `O=C(CCCCC(=O)Nc1ccc2c(c1)/C(=C/c1ccc[nH]1)C(=O)N2)NO` was run?
A: 86% (inactive)

Q: Which growth does the source give for `O=C(Nc1ccncc1)C(=O)c1cn(S(=O)(=O)c2cccc3ccccc23)c2ccccc12` here?
A: 88.3% (inactive)

Q: With `O=c1[nH]c2ccc(Cl)cc2c2ccccc12` as the molecule, how does the growth read?
A: 81% (inactive)

Q: For `COc1ccc2c(c1)nc(N)c1c3cccnc3cn21`, which growth is on record?
A: 51.3% (inactive)

Q: With `COc1ccc2c(c1)N(CCO)C1=C(C(=O)OC1)C2c1cc(OC)c(OC)c(OC)c1` (stereo not given) as the molecule, how does the growth read?
A: 66% (inactive)

Q: With `Cc1[nH]nc2c1C(c1cnn(C)c1)C(C#N)=C(N)O2` (stereo not given) as the molecule, how does the growth read?
A: 102% (inactive)

Q: `O=C(NN1C(=O)CSC1c1ccc(Cl)cc1)c1cccnc1` (stereo not given) was tested. Which growth did it give?
A: 107% (inactive)

Q: For `COc1cc(CNc2ccccc2C(=O)N2CCN(C(=O)c3cc(-c4cc(OC)c(OC)c(OC)c4)n4nc(-c5ccccc5)cc4n3)CC2)cc(OC)c1OC`, which growth is on record?
A: 52.1% (inactive)

Q: How did the growth turn out when `COc1cc2c(cc1OC)N(CCO)C1=C(C(=O)OC1)C2c1ccc(Cl)c(Cl)c1` (stereo not given) was run?
A: 98.7% (inactive)

Q: With `COc1ccc2c(c1)O/C(=C\c1ccc([N+](=O)[O-])s1)C2=O` as the molecule, how does the growth read?
A: 42.5% (inactive)

Q: Which growth does the source give for `Clc1ccc(Nc2ccnc(NCCNc3ccnc4cc(Cl)ccc34)n2)cc1` here?
A: -29.9% (active)

Q: For `CCCCCCCCCCCCCCCCCC(=O)OCCCCCCC`, which growth is on record?
A: 113% (inactive)

Q: Which growth does the source give for `CCOC(=O)CNC(=O)CCCCSc1ncnc2nc[nH]c12` here?
A: 158% (inactive)

Q: With `C(CCCC1=NCCO1)CCCC1=NCCO1` as the molecule, how does the growth read?
A: 110% (inactive)

Q: How did the growth turn out when `CCN(CC)CCC(CNc1c(C)cnc2cc(Cl)ccc12)c1ccc(Cl)c(Cl)c1` (stereo not given) was run?
A: 94.4% (inactive)

Q: For `Cc1cs/c(=N\NC(=O)c2cc(-c3cc4ccccc4o3)nn2-c2ccccc2)n1-c1ccccc1`, which growth is on record?
A: 121% (inactive)

Q: Which growth does the source give for `COc1ccc(OC)c(/C=C/c2nc(SC)n(-c3ccc(Cl)cc3)n2)c1` here?
A: 92.3% (inactive)

Q: `Nc1c(C(=O)Nc2cccc(F)c2)sc2nc3c(cc12)C(=O)CCC3` was tested. Which growth did it give?
A: 85.5% (inactive)

Q: How did the growth turn out when `CSc1nn(-c2ccccc2)c2ncnc(Oc3ccccc3)c12` was run?
A: 106% (inactive)

Q: Which growth does the source give for `Cn1c([N+](=O)[O-])cnc1/C=C1\Oc2ccccc2C1=O` here?
A: -28.8% (active)

Q: How did the growth turn out when `COc1ccc(-c2cc(-c3cccc(NS(C)(=O)=O)c3)nc(N)c2C#N)cc1` was run?
A: 67.5% (inactive)

Q: With `CN(CCc1ccccn1)c1ccccc1` as the molecule, how does the growth read?
A: 104% (inactive)

Q: For `O=C(CC(NC(=O)OCc1ccccc1)C(=O)OCc1ccccc1)OCc1ccccc1` (stereo not given), which growth is on record?
A: 97.6% (inactive)

Q: For `CS(=O)(=O)Nc1ccc(Nc2c3ccccc3nc3cc(N)ccc23)cc1`, which growth is on record?
A: 62.3% (inactive)
